Source: the supplement of paper PMC13380429

Tested on: Vero E6 infected with SARS-CoV-2
Assay: inhibition of SARS-CoV-2 cytopathic effect; higher = more antiviral protection, active = above 15
Conditions: 48 h

Measured: inhibition of SARS-CoV-2 cytopathic effect

CCOC(=O)[C@H](CCc1ccccc1)N[C@@H](C)C(=O)N1Cc2ccccc2C[C@H]1C(=O)O [quinapril]
inactive: 1 nM 1.54% | 8.33 nM 1.58% | 100 nM 0.68% | 833.33 nM 2.09% | 10000 nM 4.29%

NCc1cc(O)no1 [muscimol]
inactive: 1 nM -0.61% | 8.33 nM 0.05% | 100 nM 2.35% | 833.33 nM 0.14% | 10000 nM 0.49%

O=C(/C=C/c1ccc2ccccc2n1)c1ccncc1
inactive: 1 nM -4.3% | 8.33 nM -0.71% | 100 nM -2.06% | 833.33 nM -1.46% | 10000 nM -3.51%

COc1cc(Nc2nc3ccccc3nc2NS(=O)(=O)c2ccc(NC(=O)c3ccc(C)c(OC)c3)cc2)cc(OC)c1
inactive: 1 nM 1.14% | 8.33 nM 4.37% | 100 nM 1.01% | 833.33 nM -1.67% | 10000 nM 0.57%

CCN(CC)CCCCNc1ncc2cc(-c3c(Cl)cccc3Cl)c(NC(=O)NC(C)(C)C)nc2n1
inactive: 1 nM -1.36% | 8.33 nM -1.31% | 100 nM 2.1% | 833.33 nM -1.78% | 10000 nM 13.4%

CCC(C)(Oc1ccc(C2(c3ccc(OC(C)(CC)C(=O)O)cc3)CCCCC2)cc1)C(=O)O (stereo not given) [clinofibrate]
inactive: 1 nM -0.17% | 8.33 nM -1.53% | 100 nM -1.92% | 833.33 nM -1.83% | 10000 nM 0.41%

CCC(=O)O[C@]1(C(=O)CCl)[C@@H](C)C[C@H]2[C@@H]3CCC4=CC(=O)C=C[C@]4(C)[C@@]3(F)[C@@H](O)C[C@@]21C [clobetasol-propionate]
inactive: 1 nM 1.28% | 8.33 nM 1.27% | 100 nM 0.69% | 833.33 nM 0.48% | 10000 nM 3.52%

CO/N=C(\C(=O)N[C@@H]1C(=O)N2C(C(=O)O)=C(COC(N)=O)CS[C@H]12)c1ccco1
inactive: 1 nM -0.51% | 8.33 nM 1.54% | 100 nM 0.59% | 833.33 nM 0.24% | 10000 nM -0.24%

C=C(C)[C@@H]1CC=C(CO)CC1 [perillyl-alcohol]
inactive: 1 nM 2.64% | 8.33 nM -3.02% | 100 nM 2.99% | 833.33 nM 2.39% | 10000 nM -1.2%

O=C(O)C(=O)Nc1cccc(-c2nnn[nH]2)c1 [acitazanolast]
inactive: 1 nM -1.24% | 8.33 nM -0.89% | 100 nM -0.76% | 833.33 nM -1.09% | 10000 nM -0.46%

CN(C)N(C)C(=O)[C@@]1(Cc2ccccc2)CCCN(C(=O)[C@@H](Cc2c[nH]c3ccccc23)NC(=O)C(C)(C)N)C1 [anamorelin]
inactive: 1 nM -0.24% | 8.33 nM -1% | 100 nM 9.14% | 833.33 nM -2.12% | 10000 nM -0.05%

CCC(C(=O)O)c1ccc(CC(C)C)cc1 (stereo not given) [butibufen]
inactive: 1 nM -2.32% | 8.33 nM -1% | 100 nM 1.35% | 833.33 nM 2.34% | 10000 nM -0.15%

N#C/C(=C\c1ccc(O)c(O)c1)C(N)=O [tyrphostin-AG-99]
inactive: 1 nM 3.54% | 8.33 nM 0.59% | 100 nM -0.43% | 833.33 nM 3.25% | 10000 nM 0.46%

CC(C)(C)c1ccc2cc(C#N)c(C#N)cc2c1
inactive: 1 nM 0.02% | 8.33 nM 1.71% | 100 nM -1.56% | 833.33 nM 0.05% | 10000 nM -3.93%

CC(=O)[C@@]1(O)CC[C@H]2[C@@H]3C[C@H](C)C4=CC(=O)C=C[C@]4(C)[C@@]3(F)[C@@H](O)C[C@@]21C [fluorometholone]
inactive: 1 nM 0.01% | 8.33 nM 0.61% | 100 nM 0.19% | 833.33 nM -0.97% | 10000 nM 1.57%

Cc1c(C)c2c(c(C)c1O)CCC(C)(C(=O)O)O2 (stereo not given) [trolox]
inactive: 1 nM 4.59% | 8.33 nM 3.64% | 100 nM 1.16% | 833.33 nM 6.02% | 10000 nM 2.14%

O=C(O[C@@H]1Cc2c(O)cc(O)cc2O[C@@H]1c1cc(O)c(O)c(O)c1)c1cc(O)c(O)c(O)c1 [epigallocatechin-gallate-(-)]
inactive: 1 nM -3.81% | 8.33 nM 2.17% | 100 nM 0.79% | 833.33 nM 1.05% | 10000 nM 0.98%

CC(=O)[C@H]1CC[C@H]2[C@@H]3CC[C@H]4C[C@](C)(O)CC[C@]4(C)[C@H]3CC[C@]12C [ganaxolone]
inactive: 1 nM -0.23% | 8.33 nM 4.47% | 100 nM 1.85% | 833.33 nM 0.7% | 10000 nM 0.84%

COc1cc([C@@H]2c3cc4c(cc3[C@@H](O[C@@H]3O[C@@H]5CO[C@@H](C)O[C@H]5[C@H](O)[C@H]3O)[C@H]3COC(=O)[C@H]23)OCO4)cc(OC)c1O [etoposide]
inactive: 1 nM 6.79% | 8.33 nM -0.79% | 100 nM -0.58% | 833.33 nM -2.82% | 10000 nM 4.17%

CCOc1cc(OCC)c(C(=O)CCC(=O)O)cc1OCC [trepibutone]
inactive: 1 nM -2.61% | 8.33 nM 0.72% | 100 nM -0.04% | 833.33 nM -0.1% | 10000 nM 0.69%
